Screening data as filed in PubChem.
NOD2-RIPK2 inh: NOD2-RIPK2 protein interaction inhibition; O43353; CHO BLA complementation NOD2-RIPK2, CCF4 ratio; inhibition, % at 4.98 µM; actives 0.38% (n = 360,000); AID 624267; in the data active = inhibition above about 21%
TLR9-MyD88 inh: inhibitors of human TLR9-MyD88 binding; AID 504734; actives 0.21% (n = 340,000); CHO BLA complementation TLR9-MyD88, CCF4 FRET ratio; Q9NR96+Q99836; inhibition, % at 4.98 µM;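 active = inhibition above the mean over all tested compounds plus 3 SD, cut at about 21% in these data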
NPR2 activator: GC-B (human) receptor activation | HEK293-GC-B cells, CNP EC30, cGMP TR-FRET; 0% at EC30 CNP, 100% saturating CNP | activation, % at 10 µM | actives 0.11% (n = 370,000);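 active = activation at 10 µM reaching about 35% in either raw or pattern-adjusted values, limit read from the data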
Neddylation inh: cullin neddylation inhibition; inhibition, % at 25 µM; actives 0.58% (n = 360,000); P61081+Q13564; TR-FRET cullin neddylation, biochemical; in the data active = inhibition above about 36%
Target sequence (P61081 whole entry, looked up): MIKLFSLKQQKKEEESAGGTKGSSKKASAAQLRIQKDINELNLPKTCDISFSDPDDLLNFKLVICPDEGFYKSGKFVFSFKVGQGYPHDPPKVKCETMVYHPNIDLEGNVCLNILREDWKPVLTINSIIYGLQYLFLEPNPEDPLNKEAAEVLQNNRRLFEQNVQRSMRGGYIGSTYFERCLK
Target sequence (Q13564 whole entry, looked up): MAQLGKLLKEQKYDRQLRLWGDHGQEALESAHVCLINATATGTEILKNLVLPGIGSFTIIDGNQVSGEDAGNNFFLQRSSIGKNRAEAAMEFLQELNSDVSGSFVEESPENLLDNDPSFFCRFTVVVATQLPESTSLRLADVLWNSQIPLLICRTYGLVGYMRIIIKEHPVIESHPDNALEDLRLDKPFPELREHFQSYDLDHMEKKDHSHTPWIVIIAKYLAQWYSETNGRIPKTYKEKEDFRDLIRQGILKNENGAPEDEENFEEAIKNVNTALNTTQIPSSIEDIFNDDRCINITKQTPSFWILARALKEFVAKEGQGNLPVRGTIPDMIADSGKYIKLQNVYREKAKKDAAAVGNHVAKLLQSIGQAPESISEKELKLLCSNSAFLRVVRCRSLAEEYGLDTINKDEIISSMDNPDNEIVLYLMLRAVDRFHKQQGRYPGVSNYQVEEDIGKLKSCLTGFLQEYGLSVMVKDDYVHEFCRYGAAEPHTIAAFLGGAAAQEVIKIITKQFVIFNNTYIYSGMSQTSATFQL
TLR4 MyD88 comp: blocks binding of human TLR4 to MyD88; O00206+Q99836; HeLa CL3-4 TLR4/MyD88 BLA complementation, FRET ratio; inhibition, % at 8.4 µM; actives 0.18% (n = 200,000); in the data active = inhibition above about 25%
GC-A act: GC-A (human) enzyme activation; P16066; HEK293 GC-A cells, cGMP TR-FRET, EC30 ANP; 0% at EC30 ANP, 100% saturating ANP; activation, % at 10 µM; actives 0.14% (n = 370,000); AID 1671463; in the data active = activation above about 40%
TLR9-MyD88 conf: TLR9-MyD88 interaction inhibition, confirmation. shares compounds with TLR9-MyD88 inh. CHO TLR9/MyD88 BLA complementation, CCF4 FRET ratio. inhibition, % at 4.98 µM. actives 51% (n = 680). AID 540250;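 active = mean inhibition across three repeats above about 21% taken from the earlier screen, limit read from the data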;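 note: blue over green emission ratio reports constitutive TLR9 MyD88 association via BLA complementation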
BLA counter-1: beta-lactamase reporter inhibition, counter-screen artifact; shares compounds with TLR9-MyD88 inh; CHO-BLA cells, CCF4 FRET ratio, BLA reporter; inhibition, % at 4.98 µM; actives 7% (n = 680); AID 540251;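 active = mean inhibition above a 50% cutoff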;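 note: counterscreen of TLR9-MyD88 hits on CMV-driven BLA in CHO-K1 cells; higher means less blue over green ratio so more BLA blockade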
TLR9 CHO tox: CHO cell toxicity counter-screen for TLR9-MyD88 inhibitors | shares compounds with TLR9-MyD88 inh | TLR9-MyD88 CHO cells cytotoxicity, luminescence | inhibition, % at 4.98 µM | actives 39% (n = 680) | AID 588336; in the data active = inhibition above about 11%
NOD2-RIPK2 conf: confirmation of human NOD2-RIPK2 interaction inhibitors | shares compounds with NOD2-RIPK2 inh | CHO cells, NOD2-RIPK2 BLA complementation, CCF4 FRET | inhibition, % at 4.98 µM | actives 70% (n = 1,200) | AID 624370;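 active = mean inhibition across replicates above a set limit taken from the earlier primary screen, cut at about 21% in these data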
BLA counter-2: counter-screen for NOD2-RIPK2 interaction inhibitors: BLA reporter; inhibition, % at 4.98 µM; actives 57% (n = 1,200); shares compounds with NOD2-RIPK2 inh; CHO BLA reporter, CCF4 FRET ratio, counterscreen;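 active = mean inhibition above the low-control mean inhibition plus three low-control SD, cut at about 11% in these data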
Neddyl conf: confirmation of human cullin neddylation inhibitors; TR-FRET cullin neddylation biochemical assay; actives 13% (n = 1,800); calls only at 25 µM; shares compounds with Neddylation inh; in the data active = inhibition above about 40%;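 note: neddylation substrate is the cullin 1 ring ligase complex with SKP2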
A number is an active result; 0 = inactive; - = no result shown. An excerpt weighted towards active compounds, which were near 1.2% of everything screened.

SMILES | NOD2-RIPK2 inh | TLR9-MyD88 inh | NPR2 activator | Neddylation inh | TLR4 MyD88 comp | GC-A act | NOD2-RIPK2 conf | BLA counter-2 | others
O=C(c1ccc(Cl)cc1)c1c[nH]c(C(=O)NNc2cccc(Cl)n2)c1 | 23 | 0 | 0 | 0 | 0 | 0 | 0 | 0
NNC(=O)c1oc2nc(-c3ccc(Cl)cc3)cc(-c3ccccc3)c2c1N | 26 | 24 | 0 | 43 | - | 0 | 62 | 67 | TLR9-MyD88 conf=46;BLA counter-1=0;TLR9 CHO tox=0;Neddyl conf=0
O=c1c(Cl)c(Cl)cnn1Cc1nnc(-c2ccccc2Br)o1 | 27 | 21 | 0 | 0 | 0 | 0 | 46 | 11 | TLR9-MyD88 conf=29;BLA counter-1=0;TLR9 CHO tox=101
Cc1ccc(C2C=C(c3ccccc3)Nc3ncnn32)cc1 (configuration not stated) | 48 | 37 | 0 | - | - | 0 | 0 | 18 | TLR9-MyD88 conf=0;BLA counter-1=0;TLR9 CHO tox=0
O=C1Nc2ccc(Br)cc2C12NNc1ccccc1O2 (configuration not stated) | 36 | 33 | 0 | 0 | 0 | 0 | 35 | 47 | TLR9-MyD88 conf=26;BLA counter-1=0;TLR9 CHO tox=0
O=C(NC1CCCCC1)C(c1ccc(C(F)(F)F)cc1)n1c(=O)c(-c2cc3ccccc3[nH]2)nc2ccccc21 (configuration not stated) | 41 | - | 0 | - | - | 0 | 36 | 66
COc1ccc(C2C=C(c3ccc(C)cc3)Nc3ncnn32)cc1 (configuration not stated) | 52 | 41 | 0 | - | 0 | 0 | 0 | 0 | TLR9-MyD88 conf=0;BLA counter-1=0;TLR9 CHO tox=0
CC(C)CNC(=O)OCc1cn(Cc2ccc(Cl)cc2)nn1 | - | - | 0 | - | - | 0 | - | -
c1ccc(-c2cc3ncccc3cn2)cc1 | 0 | 0 | 0 | 0 | - | 0 | - | -
Cc1ccc(-c2nnc(SCC(=O)Nc3ccc4c(c3)OCCO4)n2-c2ccc(C)cc2)cc1 | - | - | 0 | - | - | 0 | - | -
COc1ccc2sc(-c3ccccc3OC)c(C#Cc3cncn3C)c2c1 | 0 | 0 | 0 | 0 | - | 0 | - | -
O=C(COc1ccc2c3c(c(=O)oc2c1)CCC3)NCCN1CCOCC1 | 0 | 0 | 0 | 0 | - | 0 | - | -
COc1ccccc1CNC(=O)CCN1C(=O)c2ccccc2C1=O | 0 | 0 | 0 | 0 | - | 0 | - | -
O=C(CCN1CCOCC1)c1ccccc1 | 0 | 0 | - | 0 | 0 | - | - | -
Cc1ccc(CNC(=O)c2cccc3c2C(=O)c2ccc(N4CCCCC4)cc2S3(=O)=O)cc1 | 27 | 25 | 0 | 0 | - | 0 | 31 | 33 | TLR9-MyD88 conf=0;BLA counter-1=0;TLR9 CHO tox=0
Cc1ccc(C(=O)N/C(=C/c2ccc(-c3ccc([N+](=O)[O-])cc3)o2)C(=O)NCCCN(C)C)cc1 | 48 | 41 | 0 | 0 | - | 0 | 57 | 55 | TLR9-MyD88 conf=33;BLA counter-1=0;TLR9 CHO tox=0
CN(C)CC(C(=O)c1ccccc1)c1ccccc1 (configuration not stated) | 23 | 0 | 0 | 0 | 0 | 0 | 0 | 0
COc1ccc(OC)c(C2C(C(=O)c3ccco3)=C(O)C(=O)N2CC2CCCO2)c1 (configuration not stated) | 21 | 0 | 0 | 0 | - | 0 | 0 | 0
COc1ccc(CCN(Cc2cccs2)S(=O)(=O)c2ccc(F)cc2)cc1OC | - | - | 0 | - | - | 0 | - | -
Cc1ccc(C)c(NS(=O)(=O)c2ccc(-c3cnc(C4CC4)o3)cc2)c1 | 0 | 0 | 0 | 0 | - | 0 | - | -
O=c1c(Br)ccc(Br)cc1Br | 85 | 66 | 0 | 0 | - | 0 | 101 | 48 | TLR9-MyD88 conf=68;BLA counter-1=0;TLR9 CHO tox=98
C[C@H]1[C@@H](OC(=O)Nc2ccccc2F)CC[C@@]23CCCN2C(=O)CCC[C@@H]13 | - | - | 0 | - | - | 0 | - | -
Nc1nc2ccccc2n1C(=O)c1ccc(F)cc1 | 0 | 0 | 0 | 0 | 0 | 0 | - | -
Cn1cc(/C=C/C(=O)c2ccccc2)c2ccccc21 | 25 | 0 | 0 | 0 | - | 0 | 25 | 28
C1=C(c2ccc(-c3ccccc3)cc2)Nc2ncnn2C1c1ccco1 (configuration not stated) | 39 | 27 | 0 | 0 | 0 | 0 | 0 | 0 | TLR9-MyD88 conf=0;BLA counter-1=0;TLR9 CHO tox=0
SMILES | NOD2-RIPK2 inh | TLR9-MyD88 inh | NPR2 activator | Neddylation inh | TLR4 MyD88 comp | GC-A act | NOD2-RIPK2 conf | BLA counter-2 | others
CCCCN(C)C(=O)CNc1nnnn1-c1ccccc1 | - | - | 0 | - | - | 0 | - | -
CN1C(=O)c2cc(NC(=O)Nc3ccccc3)ccc2OC[C@H]2O[C@@H](CC(=O)Nc3cc(F)ccc3F)CC[C@@H]21 | - | - | 0 | - | - | 0 | - | -
N#C/C(=C\c1ccc(Sc2ccc(Cl)cc2)o1)c1nc2ccccc2[nH]1 | 34 | 34 | 0 | - | 0 | 0 | 39 | 43 | TLR9-MyD88 conf=0;BLA counter-1=0;TLR9 CHO tox=0
CC(C)(CNC(=O)CNC(=O)c1ccccc1F)N1CCOCC1 | 0 | 0 | 0 | 0 | - | 0 | - | -
CC(C)c1ccc2c(c1)C1(NN=C(c3ccccc3)S1)C(=O)N2 (configuration not stated) | 26 | 0 | 0 | 0 | 0 | 0 | 0 | 0
O=C(N/N=C/c1ccc2c(c1)OCO2)c1cc(-c2ccc(F)cc2)nc2ccccc12 | 0 | 0 | 0 | - | 0 | 0 | - | -
O=C(CN1C(=O)c2cccc3cccc1c23)Nc1ccccc1C(=O)NCc1ccco1 | 23 | 32 | 0 | - | 0 | 0 | 22 | 22 | TLR9-MyD88 conf=0;BLA counter-1=0;TLR9 CHO tox=0
Nc1cc2sc(-c3ccc(C(=O)O)cc3)nc2cc1Cl | 35 | 24 | 0 | 0 | 0 | 0 | 32 | 40 | TLR9-MyD88 conf=0;BLA counter-1=0;TLR9 CHO tox=14
O=CNc1ccc2c3c(cccc13)-c1ccccc1-2 | 29 | 0 | 0 | - | - | 0 | 24 | 38
COC(=O)[C@]12C[C@H](CC(=O)N3CCOCC3)C(=O)N(Cc3ccccc3)C1=C[C@H](C1CCCC1)O[C@@H]2C | - | - | 0 | - | - | 0 | - | -
c1ccc(-n2c(SCc3cccc4ccccc34)nnc2-c2ccncc2)cc1 | - | - | 0 | - | - | 0 | - | -
